Screens as filed in PubChem BioAssay.
DUX4 txn inh = blocks DUX4-driven transcriptional activation | activity change, negative = inhibition, % (no concentration beside the values) | 293T-iDUX4 ZSCAN4-Gaussia luciferase reporter, 24 h; hits give low values | AID 1224904 | 37,000 tested, 0.8% active;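 active = mean inhibition of at least 10% in the main channel, exceeding the control channel by a set limit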
Each line names hits and unclear results; the compound was inactive in the other large screens; ! = repeats disagree. Many of the other results were omitted from the sample, so hits are more common in it than they were.

C[C@@H]1CN([C@@H](C)CO)C(=O)c2cc(NC(=O)Nc3cccc4ccccc34)ccc2O[C@H]1CN(C)C(=O)NC1CCCCC1	none
C[C@@H]1CN([C@@H](C)CO)C(=O)c2c(c3ccccc3n2C)-c2ccccc2CO[C@@H]1CN(C)S(=O)(=O)c1cccc(C#N)c1	DUX4 txn inh -24
C[C@@H]1CN([C@@H](C)CO)C(=O)CCCn2nncc2CO[C@@H]1CN(C)Cc1ccc(C(=O)O)cc1	none
C[C@H](CO)N1C[C@H](C)[C@H](CN(C)Cc2ccc(C(=O)Nc3ccccc3N)cc2)OCc2cnnn2CCCC1=O	DUX4 txn inh -16
COCC#Cc1ccc([C@H]2[C@H]3CN(Cc4cccnc4)CCCCN3[C@H]2CO)cc1	none
O=C(C[C@@H]1CC[C@H]2[C@@H](COC[C@@H](O)CN2Cc2ccncc2)O1)NCC1CC1	none
C[C@@H]1CN([C@H](C)CO)C(=O)c2c(c3ccccc3n2C)-c2ccccc2CO[C@@H]1CN(C)S(=O)(=O)c1ccc(C(F)(F)F)cc1	none
COc1ccccc1S(=O)(=O)N1C[C@@H]2N[C@H](C1)C2c1ccc(-c2ccccc2C)cc1 (some centres undefined)	DUX4 txn inh -42!
CC(C)(O)C#Cc1ccc([C@@H]2[C@@H](CO)N3CCCCN(C(=O)c4ccc(F)cc4)C[C@H]23)cc1	none
CC(C)CN(C[C@@H]1N[C@@H](CO)[C@@H]1c1ccccc1)C(=O)CN(C)C	none
C/C=C/c1ccc(C2[C@@H]3CN(S(=O)(=O)c4ccc(F)cc4)C[C@H]2N3)cc1 (some centres undefined)	none
Cc1ccccc1S(=O)(=O)N1CCCCN2[C@@H](CO)[C@H](c3ccc(-c4cccc(F)c4)cc3)[C@@H]2C1	DUX4 txn inh -47
CN(C)CC(=O)N1[C@@H]2c3ccc(-c4ccccc4)c(=O)n3C[C@@H]2[C@@H](CO)[C@@H]1C(=O)NC1CCC1	none
O=C(C1CC1)N1C[C@@H]2[C@H](c3ccccc31)[C@@H](CO)N2C(=O)c1ccccn1	none
COc1cccc(NC(=O)Nc2ccc3c(c2)C(=O)N(C)[C@@H]2CC[C@@H](CC(=O)NCCc4ccccc4)O[C@@H]2CO3)c1	none
C/C=C/c1ccc([C@@H]2[C@@H](CO)N(C(=O)c3cnccn3)C23CN(C(C)=O)C3)cc1	none
Cc1ccccc1-c1ccc([C@H]2[C@@H](CO)N3C(=O)CN(C(=O)c4ccccn4)C[C@@H]23)cc1	none
O=S(=O)(c1ccccc1)N1CCCCN2[C@@H](CO)[C@H](c3ccc(C#CC4CCCC4)cc3)[C@@H]2C1	none
CO[C@@H]1CN(C)C(=O)c2ccc(NC(C)=O)cc2OC[C@H](C)N(C(=O)c2ccccc2)C[C@@H]1C	none
COc1ccc2c3c([nH]c2c1)[C@@H](CO)N(Cc1ccccc1F)CC31CN(C(=O)C2CCOCC2)C1	none
CN1c2ccc(C#Cc3cccnc3)cc2[C@@H]2[C@@H](CCN2C(=O)c2cccc(F)c2)[C@H]1CO	DUX4 txn inh -37
COc1cccc(S(=O)(=O)Nc2ccc3c(c2)C(=O)N(C)C[C@@H](OC)[C@H](C)CN(Cc2ccccc2F)[C@H](C)CO3)c1	DUX4 txn inh -26
O=S(=O)(c1ccccc1)N1CCCCN2[C@H](CO)[C@@H](c3ccc(-c4ccccc4)cc3)[C@@H]2C1	none
C[C@@H]1CN([C@H](C)CO)C(=O)c2c(c3ccccc3n2C)-c2ccccc2CO[C@H]1CN(C)S(=O)(=O)c1cccc(C#N)c1	none
O=C(c1ccc2c(c1)OCO2)N1CC[C@@H]2[C@H]1c1cc(-c3ccc(F)cc3)ccc1N[C@@H]2CO	none
COc1ccc2c3c([nH]c2c1)[C@H](CO)N(Cc1ccccc1F)CC31CN(S(C)(=O)=O)C1	DUX4 txn inh -45
O=C(C[C@H]1C=C[C@@H](NC(=O)NC2CCCCC2)[C@H](CO)O1)NCc1ccc(F)cc1	none
COc1ccccc1-c1ccc(C2[C@@H]3CN(C(=O)c4ccncc4)C[C@H]2N3)cc1 (some centres undefined)	none
COc1cccc(CN2CCCCN3[C@H](CO)[C@@H](c4ccc(-c5cccnc5)cc4)[C@H]3C2)c1	none
C[C@H]1CN([C@@H](C)CO)C(=O)c2cc(NC(=O)c3ccncc3)ccc2O[C@H]1CN(C)S(=O)(=O)c1ccc(Cl)cc1	none
CO[C@@H]1CN(C)C(=O)c2ccc(NC(=O)c3cccc(F)c3)cc2OC[C@@H](C)N(CC2CC2)C[C@@H]1C	none
C[C@@H]1CN([C@@H](C)CO)C(=O)c2c(c3ccccc3n2C)-c2ccccc2CO[C@@H]1CN(C)S(=O)(=O)c1ccc(C#N)cc1	none
O=S(=O)(c1ccc(F)cc1)N1CCCCN2[C@@H](CO)[C@H](c3ccc(C#CC4CC4)cc3)[C@@H]2C1	DUX4 txn inh -26
CCCN(C)C[C@@H]1OCc2cn(nn2)CCCC(=O)N([C@@H](C)CO)C[C@@H]1C	none
COc1ccc(-c2ccc(C3[C@@H]4CN(C(=O)c5cnccn5)C[C@H]3N4)cc2)cc1 (some centres undefined)	DUX4 txn inh -32
O=C(NC1CCCCC1)N[C@H]1CC[C@H](CC(=O)N2CCOCC2)O[C@H]1CO	none
COCC#Cc1cnc2c(c1)C(=O)N([C@H](C)CO)C[C@@H](C)[C@H](CN(C)C(=O)c1cnccn1)O2	none
CN(C)C(=O)c1ccc(-c2ccc(C3[C@@H]4CN(S(=O)(=O)c5ccccc5F)C[C@H]3N4)cc2)cc1 (some centres undefined)	none
CS(=O)(=O)N1CC2(C1)[C@H](c1ccccc1)[C@H](CO)N2Cc1ccccn1	none
Cc1ccccc1S(=O)(=O)N1CCCCN2[C@H](CO)[C@@H](c3ccc(-c4cccnc4)cc3)[C@H]2C1	none
COc1cccc(S(=O)(=O)N2[C@@H]3CNC[C@H]2C3c2ccc(-c3ccccc3C)cc2)c1 (some centres undefined)	none
C[C@H]1CN([C@@H](C)CO)C(=O)c2c(c3ccccc3n2C)-c2ccccc2CO[C@@H]1CN(C)S(=O)(=O)c1ccc([N+](=O)[O-])cc1	none
C[C@H](O)C#Cc1ccc([C@@H]2[C@H](CO)N3CCCCN(S(=O)(=O)c4ccccc4)C[C@@H]23)cc1	none
Cc1ccc(-c2ccc3c(c2)O[C@H](CN(C)Cc2ccccn2)[C@@H](C)CN([C@@H](C)CO)S3(=O)=O)cc1	none
O=C(c1cccnc1)N1CC2(C1)[C@H](c1ccccc1)[C@H](CO)N2C(=O)c1cccnc1	none
O=S(=O)(c1ccccc1)N1CCCCN2[C@H](C1)[C@@H](c1ccc(C#Cc3cccnc3)cc1)[C@@H]2CO	none
O=C1C[C@H](c2ccccc2)C(=O)N[C@H](c2ccccc2)C/C=C\C[C@H](c2ccccc2)N1	none
CCCN1C[C@@H](C)[C@@H](OC)CN(C)C(=O)c2cc(NS(=O)(=O)c3ccccc3)ccc2OC[C@H]1C	none
CC(=O)N1[C@@H](CO)[C@@H](c2ccccc2)C12CN(C(=O)Nc1ccccc1F)C2	none
O=C(C[C@@H]1CC[C@H]2[C@@H](COC[C@H](O)CN2Cc2ccncc2)O1)NCc1ccncc1	none
Cc1ccccc1S(=O)(=O)N1CCCCN2[C@H](C1)[C@@H](c1ccc(-c3cccnc3)cc1)[C@@H]2CO	none
COc1ccc2c3c(n(C)c2c1)[C@@H](CO)N(CC1CC1)CC31CN(C(=O)c2ccc(F)cc2)C1	DUX4 txn inh -26
O=C(C[C@@H]1CC[C@H](NC(=O)C2CCC2)[C@@H](CO)O1)NCc1ccncc1	none
